Experimental data taken from the supplement of paper PMC8975748.
Structures can show the parent of a compound that is named as a salt. ± gives the standard deviation of the averaged measurements.

Experiments:
[1] = tested on: Saccharomyces cerevisiae BY4741 SeMeCo community; test: mean cell size (pixel area) (pixels); higher = larger cells; conditions: 10 µM; 24 h; SM minimal medium
Procedure, shortened: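 A Saccharomyces cerevisiae BY4741 community carrying four plasmids, each with a fluorescent marker and each complementing one auxotrophy, was exposed for 24 h to drug at a final 10 µM in SM medium in acoustically predosed 384-well plates. The overnight preculture (OD600 = 1.0) was diluted to OD600 = 0.3 before 70 µl was added per well. Cells were then fixed with paraformaldehyde, imaged by automated confocal microscopy and analysed in Harmony to derive mean cell pixel area per well, averaged over 3 replicates. Same SeMeCo high-content imaging drug screen: Selleck FDA-approved drugs at 10 µM, 24 h in SM medium, 384-well plates, 3 replicates.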

[2] = tested on: Saccharomyces cerevisiae BY4741 SeMeCo community; test: z-score of prototroph abundance vs DMSO median; higher = larger share of this subpopulation than in DMSO controls; conditions: 10 µM; 24 h; SM minimal medium; subpopulation (auxotrophy): Prototroph
Procedure, shortened: (§1)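 Scoring was based on each subpopulation's abundance, expressed as a z-score against the vehicle-well median. A Saccharomyces cerevisiae BY4741 community with four plasmids, each restoring one auxotrophy and encoding a distinct fluorescent protein, was pre-grown overnight to OD600 1.0, diluted to 0.3, and added at 70 µl to 384-well plates acoustically predosed with library drugs (10 µM final). It then grew 24 h in minimal SM medium before paraformaldehyde fixation and automated confocal microscopy, with single-auxotroph fluorescent strains setting thresholds and autofluorescence correction.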

[3] = tested on: Saccharomyces cerevisiae BY4741 SeMeCo community; test: z-score of subpopulation abundance vs DMSO median, subpopulation auxotrophic for M; higher = larger share of this subpopulation than in DMSO controls; conditions: 10 µM; 24 h; SM minimal medium; subpopulation (auxotrophy): M
Procedure, shortened: as §1

[4] = tested on: Saccharomyces cerevisiae BY4741 SeMeCo community; test: z-score of subpopulation abundance vs DMSO median, subpopulation auxotrophic for L; higher = larger share of this subpopulation than in DMSO controls; conditions: 10 µM; 24 h; SM minimal medium; subpopulation (auxotrophy): L
Procedure, shortened: as §1

[5] = tested on: Saccharomyces cerevisiae BY4741 SeMeCo community; test: z-score of subpopulation abundance vs DMSO median, subpopulation auxotrophic for U; higher = larger share of this subpopulation than in DMSO controls; conditions: 10 µM; 24 h; SM minimal medium; subpopulation (auxotrophy): U
Procedure, shortened: as §1

[6] = tested on: Saccharomyces cerevisiae BY4741 SeMeCo community; test: z-score of subpopulation abundance vs DMSO median, subpopulation auxotrophic for H; higher = larger share of this subpopulation than in DMSO controls; conditions: 10 µM; 24 h; SM minimal medium; subpopulation (auxotrophy): H
Procedure, shortened: as §1

[7] = tested on: Saccharomyces cerevisiae BY4741 SeMeCo community; test: z-score of subpopulation abundance vs DMSO median, subpopulation auxotrophic for LM; higher = larger share of this subpopulation than in DMSO controls; conditions: 10 µM; 24 h; SM minimal medium; subpopulation (auxotrophy): LM
Procedure, shortened: as §1

[8] = tested on: Saccharomyces cerevisiae BY4741 SeMeCo community; test: z-score of subpopulation abundance vs DMSO median, subpopulation auxotrophic for HM; higher = larger share of this subpopulation than in DMSO controls; conditions: 10 µM; 24 h; SM minimal medium; subpopulation (auxotrophy): HM
Procedure, shortened: as §1

[9] = tested on: Saccharomyces cerevisiae BY4741 SeMeCo community; test: z-score of subpopulation abundance vs DMSO median, subpopulation auxotrophic for UM; higher = larger share of this subpopulation than in DMSO controls; conditions: 10 µM; 24 h; SM minimal medium; subpopulation (auxotrophy): UM
Procedure, shortened: as §1

[10] = tested on: Saccharomyces cerevisiae BY4741 SeMeCo community; test: z-score of subpopulation abundance vs DMSO median, subpopulation auxotrophic for HL; higher = larger share of this subpopulation than in DMSO controls; conditions: 10 µM; 24 h; SM minimal medium; subpopulation (auxotrophy): HL
Procedure, shortened: as §1

[11] = tested on: Saccharomyces cerevisiae BY4741 SeMeCo community; test: z-score of subpopulation abundance vs DMSO median, subpopulation auxotrophic for HLM; higher = larger share of this subpopulation than in DMSO controls; conditions: 10 µM; 24 h; SM minimal medium; subpopulation (auxotrophy): HLM
Procedure, shortened: as §1

[12] = tested on: Saccharomyces cerevisiae BY4741 SeMeCo community; test: z-score of subpopulation abundance vs DMSO median, subpopulation auxotrophic for LUM; higher = larger share of this subpopulation than in DMSO controls; conditions: 10 µM; 24 h; SM minimal medium; subpopulation (auxotrophy): LUM
Procedure, shortened: as §1

[13] = tested on: Saccharomyces cerevisiae BY4741 SeMeCo community; test: z-score of subpopulation abundance vs DMSO median, subpopulation auxotrophic for LU; higher = larger share of this subpopulation than in DMSO controls; conditions: 10 µM; 24 h; SM minimal medium; subpopulation (auxotrophy): LU
Procedure, shortened: as §1

[14] = tested on: Saccharomyces cerevisiae BY4741 SeMeCo community; test: z-score of subpopulation abundance vs DMSO median, subpopulation auxotrophic for HU; higher = larger share of this subpopulation than in DMSO controls; conditions: 10 µM; 24 h; SM minimal medium; subpopulation (auxotrophy): HU
Procedure, shortened: as §1

[15] = tested on: Saccharomyces cerevisiae BY4741 SeMeCo community; test: z-score of subpopulation abundance vs DMSO median, subpopulation auxotrophic for HUM; higher = larger share of this subpopulation than in DMSO controls; conditions: 10 µM; 24 h; SM minimal medium; subpopulation (auxotrophy): HUM
Procedure, shortened: as §1

[16] = tested on: Saccharomyces cerevisiae BY4741 SeMeCo community; test: z-score of subpopulation abundance vs DMSO median, subpopulation auxotrophic for HLUM; higher = larger share of this subpopulation than in DMSO controls; conditions: 10 µM; 24 h; SM minimal medium; subpopulation (auxotrophy): HLUM
Procedure, shortened: as §1

CN[C@H]1CC[C@@H](c2ccc(Cl)c(Cl)c2)c2ccccc21 [Sertraline HCl]
mean cell size [1]: 12.4 ± 0.056 | z-score of prototroph abundance [2]: 1.15 | z-score of subpopulation abundance [3]: 0.18 | z-score of subpopulation abundance [4]: -0.29 | z-score of subpopulation abundance [5]: -0.41 | z-score of subpopulation abundance [6]: -1.14 | z-score of subpopulation abundance [7]: -0.97 | z-score of subpopulation abundance [8]: -0.87 | z-score of subpopulation abundance [9]: -0.56 | z-score of subpopulation abundance [10]: -0.5 | z-score of subpopulation abundance [11]: -0.66 | z-score of subpopulation abundance [12]: -1.09

CC(C(=O)O)c1cccc(C(=O)c2ccccc2)c1 (stereo not drawn) [Ketoprofen]
mean cell size [1]: 12.4 ± 0.2 | z-score of prototroph abundance [2]: -0.62 | z-score of subpopulation abundance [3]: -0.04 | z-score of subpopulation abundance [4]: 1.73 | z-score of subpopulation abundance [6]: 0.99 | z-score of subpopulation abundance [13]: 0.57 | z-score of subpopulation abundance [8]: 0.55 | z-score of subpopulation abundance [14]: -0.66 | z-score of subpopulation abundance [9]: -0.3 | z-score of subpopulation abundance [10]: 1.42 | z-score of subpopulation abundance [15]: -0.02 | z-score of subpopulation abundance [12]: 1.22 | z-score of subpopulation abundance [16]: 1.1

CC[C@H]1OC(=O)[C@H](C)[C@@H](O[C@H]2C[C@@](C)(OC)[C@@H](O)[C@H](C)O2)[C@H](C)[C@@H](O[C@@H]2O[C@H](C)C[C@H](N(C)C)[C@H]2O)[C@](C)(O)C[C@@H](C)CN[C@H](C)[C@@H](O)[C@]1(C)O [Azathramycin]
mean cell size [1]: 12.5 ± 0.16 | z-score of prototroph abundance [2]: 0.12 | z-score of subpopulation abundance [3]: 0 | z-score of subpopulation abundance [4]: -0.61 | z-score of subpopulation abundance [5]: 0.07 | z-score of subpopulation abundance [6]: 0.33 | z-score of subpopulation abundance [13]: -0.39 | z-score of subpopulation abundance [7]: -0.14 | z-score of subpopulation abundance [8]: 0.1 | z-score of subpopulation abundance [14]: -0.16 | z-score of subpopulation abundance [9]: 0.42 | z-score of subpopulation abundance [10]: -0.33 | z-score of subpopulation abundance [15]: 0.01 | z-score of subpopulation abundance [12]: -0.37 | z-score of subpopulation abundance [16]: -0.5

CCN(CC)CC#CCOC(=O)C(O)(c1ccccc1)C1CCCCC1 (stereo not drawn) [Oxybutynin]
mean cell size [1]: 12.5 ± 0.29 | z-score of subpopulation abundance [3]: -0.18 | z-score of subpopulation abundance [4]: -0.14 | z-score of subpopulation abundance [5]: 0.19 | z-score of subpopulation abundance [6]: -0.43 | z-score of subpopulation abundance [13]: -0.54 | z-score of subpopulation abundance [7]: -0.42 | z-score of subpopulation abundance [14]: 0.37 | z-score of subpopulation abundance [9]: -0.47 | z-score of subpopulation abundance [10]: -0.47 | z-score of subpopulation abundance [15]: 0.54 | z-score of subpopulation abundance [12]: -0.32

CN(C)c1cc(NC(=O)CNC(C)(C)C)c(O)c2c1C[C@H]1C[C@H]3[C@H](N(C)C)C(O)=C(C(N)=O)C(=O)[C@@]3(O)C(O)=C1C2=O [Tigecycline]
mean cell size [1]: 12.8 ± 0.2

CN(C)c1ccc(O)c2c1C[C@H]1C[C@H]3[C@H](N(C)C)C(O)=C(C(N)=O)C(=O)[C@@]3(O)C(O)=C1C2=O [Minocycline HCl]
mean cell size [1]: 12.2 ± 0.13

CN(C)[C@@H]1C(O)=C(C(N)=O)C(=O)[C@@]2(O)C(O)=C3C(=O)c4c(O)ccc(Cl)c4[C@@](C)(O)[C@H]3C[C@@H]12 [Chlortetracycline HCl]
mean cell size [1]: 12.4 ± 0.2

CCc1c(C)[nH]c2c1C(=O)C(CN1CCOCC1)CC2 (stereo not drawn) [Molindone hydrochloride]
mean cell size [1]: 12.2 ± 0.13 | z-score of prototroph abundance [2]: 0.46 | z-score of subpopulation abundance [4]: 0.73 | z-score of subpopulation abundance [6]: -0.43 | z-score of subpopulation abundance [13]: -0.32 | z-score of subpopulation abundance [7]: -0.16 | z-score of subpopulation abundance [14]: -0.73 | z-score of subpopulation abundance [9]: -0.67 | z-score of subpopulation abundance [15]: -0.76 | z-score of subpopulation abundance [12]: -0.28 | z-score of subpopulation abundance [16]: 0.04

C=C1c2cccc(O)c2C(=O)C2=C(O)[C@]3(O)C(=O)C(C(N)=O)=C(O)[C@@H](N(C)C)[C@@H]3[C@@H](O)[C@H]12 [Methacycline HCl]
mean cell size [1]: 12.2 ± 0.23

CN(C)[C@@H]1C(O)=C(C(N)=O)C(=O)[C@@]2(O)C(O)=C3C(=O)c4c(O)cccc4[C@@](C)(O)[C@H]3C[C@@H]12 [Tetracycline HCl]
mean cell size [1]: 12.3 ± 0.19

CCCCCCCCCC(=O)CC(O)S(=O)(=O)O (stereo not drawn) [Sodium Houttuyfonate]
mean cell size [1]: 12.02 ± 0.032

CC(=O)OCC1=C(C(=O)O)N2C(=O)[C@@H](NC(=O)CSC(=NC(C)C)NC(C)C)[C@H]2SC1 [Cefathiamidine]
mean cell size [1]: 12.3 ± 0.14

CN(C)[C@@H]1C(O)=C(C(N)=O)C(=O)[C@@]2(O)C(O)=C3C(=O)c4c(O)cccc4[C@@](C)(O)[C@H]3[C@H](O)[C@@H]12 [Oxytetracycline (Terramycin)]
mean cell size [1]: 12.87 ± 0.067

Cc1c(Nc2ncccc2C(=O)O)cccc1C(F)(F)F [Flunixin Meglumin]
z-score of prototroph abundance [2]: 0.11 | z-score of subpopulation abundance [4]: -1.33 | z-score of subpopulation abundance [5]: 0.63 | z-score of subpopulation abundance [6]: -0.33 | z-score of subpopulation abundance [7]: -1.23 | z-score of subpopulation abundance [14]: -0.19 | z-score of subpopulation abundance [9]: 0.51 | z-score of subpopulation abundance [10]: -0.74 | z-score of subpopulation abundance [11]: -0.58 | z-score of subpopulation abundance [15]: 0.12 | z-score of subpopulation abundance [12]: -0.14 | z-score of subpopulation abundance [16]: 0
